Cruzain noTriton = cruzain (T. cruzi) inhibition without detergent; 200,000 compounds, 2.3% hits; Potency, µM, without a hit: max response, negative = inhibition, usual class: inhibitors; P25779; purified cruzain, Z-FR-AMC fluorescence, no detergent; AID 1476;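 further: plate controls were enzyme without inhibitor for no effect and buffer without enzyme for full effect; nearly all actives have a fitted effect of over 40% in size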
Target sequence (P25779 123-467 limits assumed): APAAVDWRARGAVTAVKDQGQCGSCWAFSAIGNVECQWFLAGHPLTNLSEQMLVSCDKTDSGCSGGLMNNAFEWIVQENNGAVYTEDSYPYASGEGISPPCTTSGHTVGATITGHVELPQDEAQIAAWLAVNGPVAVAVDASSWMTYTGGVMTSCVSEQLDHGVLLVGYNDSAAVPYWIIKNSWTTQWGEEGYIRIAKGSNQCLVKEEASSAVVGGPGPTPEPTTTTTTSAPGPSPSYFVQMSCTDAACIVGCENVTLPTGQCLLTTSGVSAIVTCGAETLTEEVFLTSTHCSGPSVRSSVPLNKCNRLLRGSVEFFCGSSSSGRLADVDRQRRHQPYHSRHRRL
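Purified cruzain at 1.5 nM, pre-incubated 15 min with compound at room temperature in 100 mM sodium acetate pH 5.5, 5 mM DTT, 0.00005% Triton X-100. Reaction started with 2 uM Z-FR-AMC; AMC fluorescence increase over 60 s gives rate.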
Cruzain inh Det = blocks cruzain activity in presence of Triton detergent | P25779 | Potency, µM, for inactives: max response, negative = inhibition, most hits filed as inhibitors | purified cruzain, Z-FR-AMC fluorescence, 0.01% Triton | 200,000 compounds, 0.43% hits;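 further: plate controls were neutral wells for no effect and buffer without enzyme for full effect; nearly all actives have a fitted effect of over 40% in size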
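Cruzain (1.5 nM) preincubated 15 min at RT with compound in 100 mM sodium acetate pH 5.5, 5 mM DTT, 0.01% Triton X-100. Reaction started with 2 uM Z-FR-AMC; AMC fluorescence (ex 360/em 450 nm) change over 60 s gave rate.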
* hit, by the source's call; ? = inconclusive. Shown are actives, neighbours in structure and some others; about 2.5% of the full set was active somewhere. The call rests on the fitted dose curve; in most records, active means well fitted curve in the direction sought with a large enough effect; inconclusive means small, poorly fitted or top-dose-only effect, or another doubt; inactive means no such curve, though single readings can be large; an effect the other way counts as inactive or inconclusive. Potency means the concentration at half of the fitted maximal effect.

SMILES | Cruzain noTriton | Cruzain inh Det
COc1ccc2nc(/C=N/NC(=O)[C@H](C)NC(=O)OC(C)(C)C)ccc2c1 | 31.6µM* | -24.1%
COc1cccc(Nc2ncc3nc(-c4cccs4)c(=O)n(Cc4cccs4)c3n2)c1 | 5.01µM* | 2.1%
CCOC(=O)c1cc(-c2ccc(OC)cc2)n(CCC(=O)NCCc2ccccc2)c1C | ? | -4.5%
COc1ccc(C)cc1-n1nnnc1SCC(=O)c1ccc2c(c1)OCCO2 | 25.1µM* | 0.0%
CCOc1ccc(C2C(C#N)=C(N)N3C(=C2C#N)Sc2ccccc23)cc1 (configuration not stated) | ? | -10.0%
COc1ccc(OC)c(C(=O)c2ccc(C(=O)Nc3cccc4ccccc34)cc2)c1 | 25.1µM* | -4.4%
CN(Cc1ccc(F)cc1)S(=O)(=O)c1nnc(NC(=O)c2ccccc2)s1 | ? | -1.2%
CC(/C=C1\SC(=S)N(CCCC(=O)Nc2ccc(C(=O)O)c(O)c2)C1=O)=C\c1ccccc1 | ? | 28.2µM*
CCCCN(Cc1ccccc1)S(=O)(=O)c1cc(Br)cc2c1N(C(=O)C1CC1)CC2 | -2.5% | -4.0%
Cc1cc(Br)ccc1NC(=O)c1ccccc1-c1ccccc1 | 10.1% | -7.9%
O=C(NCCCc1nc2ccccc2n1Cc1ccc(Cl)cc1)C1CCCCC1 | 6.2% | -10.4%
Cc1ccc(-n2c(=O)c3c(C)c(C(=O)N(C)C)sc3n(CC(=O)N(C)c3ccccc3)c2=O)cc1C | ? | -0.8%
Cc1ccc(N(C)C(=O)Cn2cc(S(=O)(=O)N3CCCC3)c(S(=O)(=O)N3CCCC3)c2)cc1 | -2.5% | 0.7%
CC(=O)c1ccc(NC(=O)CN2C(=O)/C(=C/C(C)=C/c3ccccc3)SC2=S)cc1 | 10µM* | -5.0%
CC(OC(=O)CNC(=O)c1ccccc1F)C(=O)Nc1nc(-c2ccccc2)cs1 (configuration not stated) | 7.94µM* | 7.94µM*
Cc1cc(-c2nc3ncccc3o2)ccc1NC(=O)c1ccc(Br)cc1 | 9.3% | 2.1%
CCc1cc2c(=O)c(-c3cnn(-c4ccccc4)c3)c(C)oc2cc1OCC(=O)Nc1ccc(F)c(F)c1 | 25.1µM* | -0.7%
COc1ccc(-n2cccc2/C=C2/NC(=O)N(c3cccc(Cl)c3)C2=O)cc1 | 10µM* | -4.4%
CCOc1ccc(/C=C/c2nc(C#N)c(NCc3ccccc3)o2)cc1 | 3.4% | -6.2%
CC(C)c1ccc(NC(=O)Nc2cc3sccc3n2C)cc1 | 7.94µM* | -8.5%
CC(=O)NC(CC(C)C)C(=O)NC(Cc1ccccc1)C(N)=O (configuration not stated) | -0.9% | 3.5%
COc1ccc2c(c1)c1nnc(SC)nc1n2C | -1.3% | -4.6%
O=S(=O)(c1ccc2[nH]c3c(c2c1)CCCCC3)N1CCN(c2cccc(Cl)c2)CC1 | 7.94µM* | -0.9%
COc1c(C)cccc1C(=O)NC(=S)Nc1ccc2c(c1)Cc1ccccc1-2 | 20µM* | 2.4%
CC1=C(C(=O)OCc2ccc3c(c2)OCO3)C(c2ccccc2OCc2ccccc2)NC(=O)N1 (configuration not stated) | 15.8µM* | -0.7%
SMILES | Cruzain noTriton | Cruzain inh Det
O=C(c1cccs1)[C@@H]1[C@@H]2C(=O)N(Cc3ccc4c(c3)OCO4)C(=O)[C@@H]2C2c3ccccc3C=CN21 (some centres not stated) | 25.1µM* | -2.3%
Cc1ccc(S(=O)(=O)c2nnn3c2nc(NCc2ccc4c(c2)OCO4)c2sccc23)cc1 | 9.3% | -5.9%
COc1cc(OC)c(NC(=O)c2ccc3c(c2)N(Cc2ccc(C)cc2)CCS3)cc1Cl | 7.94µM* | -3.8%
O=C(c1ccc2c(c1)N(Cc1ccccc1)C(=O)c1ccccc1S2(=O)=O)N1CCc2ccccc21 | ? | -0.8%
COCCNC(=O)CCCn1c(=O)c2ccccc2n(CC(=O)NCCC2=CCCCC2)c1=O | 14.8% | 0.4%
COc1cc2ccccc2cc1C(=O)Nc1ccc2oc(-c3ccccc3)nc2c1 | -2.3% | -4.9%
CCOC(=O)c1cnn(-c2ccc(OC)cc2)c1C1CCN(C(=O)OC(C)(C)C)CC1 | ? | -7.1%
Cc1ccc(-n2c(SCC(=O)NCc3ccc(F)cc3)nc3c([nH]c4ccccc43)c2=O)cc1 | 15.8µM* | -4.2%
CCOC(=O)c1c(-c2ccc(C)cc2)csc1NC(=O)C1CC=CCC1C(=O)O (configuration not stated) | ? | -6.5%
CNC(=O)C1CCC(Cn2c(=O)c3sccc3n(CC(=O)N3CCCC3)c2=O)CC1 (configuration not stated) | -2.1% | -0.1%
CC(C)C(=O)NNC(=O)CSc1nc(C2CCCCC2)nc2ccccc12 | -7.7% | 2.3%
CCCSc1ncc(Cl)c(C(=O)Nc2c(C(=O)c3ccc(C)cc3)oc3ccccc23)n1 | -6.5% | -1.5%
O=C(c1ccc2c(c1)CCN2S(=O)(=O)c1ccc(Cl)cc1)N1CCN(c2ccc(F)cc2)CC1 | ? | 0.3%
Cc1ccc(CNC(=O)c2cc3c(=O)n(C)c4ccccc4c3n2C)cc1 | ? | 9.5%
Cc1csc(NC(=O)CSc2nsc(SCC(=O)Nc3nc(C)cs3)c2C#N)n1 | ? | -5.9%
CCOc1ccc(C(=O)NCC(=O)OCC(=O)Nc2ccccc2OCC)cc1 | -6.5% | -25.9%
Cc1c(C(=O)N(C)C)sc2c1c(=O)n(-c1ccccc1C(F)(F)F)c(=O)n2Cc1cccc(F)c1 | ? | -3.8%
Cc1ccc(N2CCN(C(=O)c3nn(C)c4c3CSc3ccccc3-4)CC2C)cc1 (configuration not stated) | -7.6% | -4.3%
CCOC(=O)c1c(-c2ccccc2)oc2ccc(OCc3cccc(Br)c3)cc12 | 10µM* | -5.7%
CCC(Oc1ccc(F)cc1)C(=O)Nc1nc2c(s1)CCCC2 (configuration not stated) | -2.7% | -10.3%
COc1cc2c(cc1NS(=O)(=O)N1CCCC1)oc1ccccc12 | 13.8% | -8.0%
O=C1CC(SCc2nc3ccccc3[nH]2)C(=O)N1c1ccc(Cl)cc1 (configuration not stated) | -3.0% | -8.7%
COc1ccc(NC(=O)C2CCN(S(=O)(=O)c3c(C)noc3/C=C/c3cccs3)CC2)cc1Cl | 10µM* | -3.5%
CCCC(=O)NC(NC(=S)Nc1ccc(N=Nc2ccccc2)cc1)C(Cl)(Cl)Cl (configuration not stated) | -29.4% | -4.5%
CC(C)Oc1ccc(Br)cc1/C=N\NC(N)=S | 0.0316µM* | 0.251µM*
SMILES | Cruzain noTriton | Cruzain inh Det
O=C(CSc1nc2c([nH]c3ccccc32)c(=O)n1-c1ccc(F)cc1)Nc1ccc2c(c1)OCO2 | 1.3% | -1.3%
Cc1cc(C)c(NC(=O)C2CCN(S(=O)(=O)c3c(C)noc3/C=C/c3ccccc3F)CC2)c(C)c1 | 6.2% | -1.1%
COc1cc(Nc2nc3c(S(=O)(=O)c4cccc(Cl)c4)nnn3c3ccsc23)cc(OC)c1 | 4.6% | 2.3%
Cc1ccc(CNC(=O)Cn2nc(C)n3cccc3c2=O)cc1 | -0.6% | -4.1%
O=C(CSc1nnc(-c2ccc(F)cc2)o1)c1ccc2c(c1)OCCO2 | 12.6µM* | 1.8%
CCc1ccc(S(=O)(=O)c2nnn3c2nc(NCc2cccc(OC)c2)c2cc(Cl)ccc23)cc1 | ? | -0.8%
CCc1ccc(-c2c(C)sc(NC(=O)C3CCC3)c2C#N)cc1 | 15.8µM* | -0.3%
COc1ccc2c(c1OC)OCC(c1ccc(OC)c(OC)c1OC)C2 (configuration not stated) | 1.7% | 2.2%
O=c1cc(-c2cccs2)oc2ccc(Cl)cc12 | 0.2% | -2.6%
Cc1ccc(NC(=O)/C(=C\c2ccc([N+](=O)[O-])cc2)NC(=O)c2ccccc2)cc1 | 4.7% | -1.0%
CC1=C(\C=C/C(C)=C/C=C\C(C)=C\C(=O)O)C(C)(C)CCC1 | ? | -3.9%

Compound activity: PubChem, National Center for Advancing Translational Sciences (NCATS)
